In PubChem BioAssay:
Calls of active or inactive are those of the source.

Assays:
[1] = target: Albumin (Bos taurus) (UniProt P02769); experiment: bovine serum albumin binders on microarray, profiling panel, artefact control for SMM control protein annotation, biochemical, small-molecule microarray, Alexa647 label, 635/667 nm fluorescence (AID 1118); settings: BSA-A647 binding, fluorescence 635 nm, higher = more signal;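 note: score merges 667 nm emission intensity and signal-to-noise per printed compound spot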
[2] = small-molecule microarray binders of probe aXIP, primary screen, biochemical, NeuroSMM set, 635/667 nm fluorescence (AID 1119); settings: higher = more signal, called active from +8 up or from −8 down;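 note: probe is the protein aXip251-270 applied at 1 µg/mL to compound-printed slides; binding of probe to printed compounds measured as 667 nm fluorescence plus signal to noise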
[3] = small-molecule binders of probe aNOTCH3, primary screen, biochemical, small-molecule microarray, 635/667 nm fluorescence (AID 1120); settings: higher = more signal;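 note: probe is a biotin-tagged antibody raised against NOTCH3 rather than NOTCH3 protein; score merges spot fluorescence near 667 nm with spot signal to noise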
[4] = small-molecule binders of probe aNOTCH2, primary screen, biochemical, small-molecule microarray, 635/667 nm fluorescence (AID 1121); settings: higher = more signal;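 note: score merges feature fluorescence read at 667 nm with its signal to noise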
[5] = target: Carbonic anhydrase 2 (Homo sapiens) (UniProt P00918); experiment: CAII small-molecule binders, profiling panel, biochemical, small-molecule microarray, Alexa647-labelled CAII (AID 1122); settings: CAII-A647 binding fluorescence, higher = more signal
[6] = COS7 lysate on small-molecule microarray, probe aHis, 635 nm (AID 1123); settings: COS7 cell lysate, fluorescence, higher = more signal;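 note: z-score combines 667nm fluorescence intensity with signal-to-noise per printed compound spot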
[7] = compound binding in COS7 lysate, probe aLAP1, primary screen, cell lysate, small-molecule microarray (AID 1124); settings: probe aLAP1, fluorescence, higher = more signal;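 note: lysate comes from COS7 cells expressing LAP1 and is applied at 0.3 µg/mL; score merges spot fluorescence near 667 nm with signal-to-noise over triplicate slides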
[8] = test system: Sam68 (KHDRBS1); experiment: Sam68 small-molecule binders, primary screen, biochemical, small-molecule microarray, 635 nm fluorescence (AID 1125); settings: small-molecule microarray binding, higher = more signal;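 note: score merges 667 nm channel intensity with signal to noise over triplicate slides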
[9] = test system: Chordin-like protein 2 (CHRDL2); experiment: CHRDL2 small-molecule binders, primary screen, biochemical, small-molecule microarray, 635 nm fluorescence (AID 1126); settings: small-molecule microarray binding, fluorescence 635 nm; higher = more signal;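 note: printed compound slides probed with Chrdl2 protein at 4 µg/mL for 1 h at 4 C; score merges 667 nm emission intensity with signal to noise over three replicate slides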
[10] = target: Concanavalin-A (Canavalia ensiformis) (UniProt P02866); experiment: ConA small-molecule binders, primary screen, artefact control for SMM control protein annotation, biochemical, small-molecule microarray, Alexa647 label, 635 nm (AID 1127); settings: ConA-A647 binding fluorescence, higher = more signal;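 note: z combines 667 nm emission intensity with signal-to-noise across three replicate slides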
[11] = anti-His antibody binders, primary screen, artefact control for SMM control protein annotation, biochemical, small-molecule microarray, 635 nm fluorescence (AID 1128); settings: anti-His Alexa647 antibody binding, higher = more signal;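 note: score merges feature fluorescence with signal-to-noise for each printed compound spot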
[12] = test system: Human papillomavirus type 1a E7 protein (residues 1-88); experiment: HPV1a E7 small-molecule binders, primary screen, biochemical, small-molecule microarray, residues 1-88, 635 nm (AID 1129); settings: small-molecule microarray binding, fluorescence 635 nm; higher = more signal
[13] = target: Focal adhesion kinase 1 (Homo sapiens) (UniProt Q05397); experiment: small-molecule microarray binders of FAK, primary screen, biochemical, 635/667 nm fluorescence, BSA, DTT (AID 1130); settings: PTK2 binding, 635 nm fluorescence, higher = more signal;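 note: composite of spot emission at 667 nm and signal to noise over triplicate slides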
[14] = test system: Fibrinogen (Alexa647-labelled); experiment: fibrinogen binders on compound microarrays, profiling panel, artefact control for SMM control-protein annotation, biochemical, small-molecule microarray, 635/667 nm fluorescence (AID 1131); settings: fibrinogen-A647 binding fluorescence, higher = more signal;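 note: z-score merges 667 nm fluorescence with per-spot signal-to-noise over triplicate slides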
[15] = target: Follistatin (Homo sapiens) (UniProt P19883); experiment: follistatin binders on small-molecule microarrays, primary screen, biochemical, small-molecule microarray, 635/667 nm fluorescence (AID 1132); settings: FST binding, 635 nm fluorescence, higher = more signal
[16] = target: Fibroblast growth factor 2 (Homo sapiens) (UniProt P09038); experiment: FGF2 binders on small-molecule microarrays, primary screen, biochemical, small-molecule microarray, 635/667 nm fluorescence (AID 1133); settings: small-molecule microarray binding, FGF2, fluorescence 635/667; higher = more signal
[17] = mitochondrial membrane potential change in A549 cells, profiling panel, cell-based, JC-1 fluorescence, basal, 24 h, 100 nL (AID 1138); settings: higher = more signal;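 note: A549 lung adenocarcinoma cells under basal conditions with no added stimulus; test concentration not given here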
[18] = test system: Lefty1; experiment: Lefty1 binders on small-molecule microarrays, primary screen, biochemical, small-molecule microarray, 635/667 nm fluorescence (AID 1139); settings: small-molecule microarray binding, fluorescence 635/667; higher = more signal
[19] = test system: wheat germ agglutinin (Triticum aestivum), Alexa647-labelled; experiment: wheat germ agglutinin binders on compound microarrays, profiling panel, artefact control for SMM control-protein annotation, biochemical, small-molecule microarray, 635/667 nm fluorescence (AID 1140); settings: WGA-A647 binding, 635 nm fluorescence, higher = more signal;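 note: score merges 667 nm feature emission with signal to noise over triplicate slides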
[20] = target: Luciferin 4-monooxygenase (Photinus pyralis) (UniProt P08659); experiment: firefly luciferase enzyme inhibitors, primary screen, biochemical, luminescence, purified enzyme, 2006 set (AID 1141); settings: SteadyGlo luminescence, 30 min, higher = more signal, called active from +8 up or from −8 down;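 note: cell-free assay with purified firefly luciferase at 100 ng per well in PBS; test concentration not given here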
Chain of Luciferin 4-monooxygenase (Photinus pyralis) (P08659 whole entry, looked up): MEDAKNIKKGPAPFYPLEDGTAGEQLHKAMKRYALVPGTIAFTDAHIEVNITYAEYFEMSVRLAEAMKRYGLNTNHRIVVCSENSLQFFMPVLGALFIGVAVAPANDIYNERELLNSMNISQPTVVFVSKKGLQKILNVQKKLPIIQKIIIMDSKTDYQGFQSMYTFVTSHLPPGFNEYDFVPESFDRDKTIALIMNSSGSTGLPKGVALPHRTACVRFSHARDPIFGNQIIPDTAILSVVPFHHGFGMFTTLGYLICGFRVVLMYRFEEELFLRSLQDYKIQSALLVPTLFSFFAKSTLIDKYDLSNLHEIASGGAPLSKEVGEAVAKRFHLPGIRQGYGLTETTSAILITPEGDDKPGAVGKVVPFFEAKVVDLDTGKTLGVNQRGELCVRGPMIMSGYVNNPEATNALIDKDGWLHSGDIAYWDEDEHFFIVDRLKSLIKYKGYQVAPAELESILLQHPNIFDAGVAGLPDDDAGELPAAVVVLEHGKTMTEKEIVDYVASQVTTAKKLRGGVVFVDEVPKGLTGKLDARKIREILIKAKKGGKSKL

Chain of Albumin (Bos taurus) (P02769 whole entry, looked up): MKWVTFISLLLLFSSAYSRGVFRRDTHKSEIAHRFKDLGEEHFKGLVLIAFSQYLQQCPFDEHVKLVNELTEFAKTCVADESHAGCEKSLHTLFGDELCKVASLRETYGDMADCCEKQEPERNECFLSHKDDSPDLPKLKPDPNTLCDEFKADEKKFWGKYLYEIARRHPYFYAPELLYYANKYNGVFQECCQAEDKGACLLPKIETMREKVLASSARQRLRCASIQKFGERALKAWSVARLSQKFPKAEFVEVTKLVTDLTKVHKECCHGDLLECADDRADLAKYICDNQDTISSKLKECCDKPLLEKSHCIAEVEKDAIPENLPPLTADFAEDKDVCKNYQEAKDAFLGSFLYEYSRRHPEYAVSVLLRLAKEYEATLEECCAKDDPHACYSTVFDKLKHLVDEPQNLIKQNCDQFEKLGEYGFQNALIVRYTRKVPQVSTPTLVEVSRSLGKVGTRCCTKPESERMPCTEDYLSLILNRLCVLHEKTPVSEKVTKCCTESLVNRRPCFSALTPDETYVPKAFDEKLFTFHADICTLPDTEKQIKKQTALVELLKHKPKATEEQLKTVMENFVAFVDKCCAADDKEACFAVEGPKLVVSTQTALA
Chain of Concanavalin-A (Canavalia ensiformis) (P02866 whole entry, looked up): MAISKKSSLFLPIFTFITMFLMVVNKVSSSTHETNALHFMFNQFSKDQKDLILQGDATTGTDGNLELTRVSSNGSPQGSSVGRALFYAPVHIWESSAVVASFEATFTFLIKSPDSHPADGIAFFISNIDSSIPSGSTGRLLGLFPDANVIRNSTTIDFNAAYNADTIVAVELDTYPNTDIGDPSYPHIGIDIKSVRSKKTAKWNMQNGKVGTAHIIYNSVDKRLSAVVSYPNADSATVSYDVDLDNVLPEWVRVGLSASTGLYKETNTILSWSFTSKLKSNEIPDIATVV
Chain of Focal adhesion kinase 1 (Homo sapiens) (Q05397 whole entry, looked up): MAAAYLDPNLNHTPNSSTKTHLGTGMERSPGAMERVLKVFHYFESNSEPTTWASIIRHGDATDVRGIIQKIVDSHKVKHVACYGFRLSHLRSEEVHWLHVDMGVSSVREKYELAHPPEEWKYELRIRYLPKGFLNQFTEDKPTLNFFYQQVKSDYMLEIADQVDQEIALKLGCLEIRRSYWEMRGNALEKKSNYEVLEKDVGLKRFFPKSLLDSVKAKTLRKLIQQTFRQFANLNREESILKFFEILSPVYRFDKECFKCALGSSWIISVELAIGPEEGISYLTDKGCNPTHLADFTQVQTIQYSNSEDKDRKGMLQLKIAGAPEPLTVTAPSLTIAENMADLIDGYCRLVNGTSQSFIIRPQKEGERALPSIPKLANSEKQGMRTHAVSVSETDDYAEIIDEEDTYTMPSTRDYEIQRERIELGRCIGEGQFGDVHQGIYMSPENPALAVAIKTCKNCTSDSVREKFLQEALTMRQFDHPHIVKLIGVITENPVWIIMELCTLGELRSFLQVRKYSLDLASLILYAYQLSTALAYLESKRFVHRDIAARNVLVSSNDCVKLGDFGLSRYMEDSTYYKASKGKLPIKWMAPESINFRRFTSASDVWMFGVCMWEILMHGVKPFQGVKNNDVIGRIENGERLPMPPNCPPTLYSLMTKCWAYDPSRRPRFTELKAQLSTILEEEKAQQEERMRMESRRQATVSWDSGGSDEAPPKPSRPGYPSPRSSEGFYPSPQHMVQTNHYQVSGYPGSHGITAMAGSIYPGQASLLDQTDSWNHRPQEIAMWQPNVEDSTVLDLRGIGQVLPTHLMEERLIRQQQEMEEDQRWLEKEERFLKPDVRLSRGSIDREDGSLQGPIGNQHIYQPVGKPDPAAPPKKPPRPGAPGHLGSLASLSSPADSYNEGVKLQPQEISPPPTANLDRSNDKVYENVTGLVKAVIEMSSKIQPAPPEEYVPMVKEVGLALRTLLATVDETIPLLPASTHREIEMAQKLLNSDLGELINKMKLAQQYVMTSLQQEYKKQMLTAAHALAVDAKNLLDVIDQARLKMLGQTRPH
Chain of Follistatin (Homo sapiens) (P19883 whole entry, looked up): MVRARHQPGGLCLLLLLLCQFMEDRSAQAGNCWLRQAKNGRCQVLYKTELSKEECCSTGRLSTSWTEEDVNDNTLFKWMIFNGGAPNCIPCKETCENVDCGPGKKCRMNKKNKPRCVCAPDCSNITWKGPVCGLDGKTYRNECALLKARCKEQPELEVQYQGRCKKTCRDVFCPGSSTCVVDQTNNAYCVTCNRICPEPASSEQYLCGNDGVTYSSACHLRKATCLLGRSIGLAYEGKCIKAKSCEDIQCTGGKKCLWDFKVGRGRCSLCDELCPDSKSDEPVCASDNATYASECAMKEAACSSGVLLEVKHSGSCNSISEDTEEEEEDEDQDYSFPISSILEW
Chain of Fibroblast growth factor 2 (Homo sapiens) (P09038 whole entry, looked up): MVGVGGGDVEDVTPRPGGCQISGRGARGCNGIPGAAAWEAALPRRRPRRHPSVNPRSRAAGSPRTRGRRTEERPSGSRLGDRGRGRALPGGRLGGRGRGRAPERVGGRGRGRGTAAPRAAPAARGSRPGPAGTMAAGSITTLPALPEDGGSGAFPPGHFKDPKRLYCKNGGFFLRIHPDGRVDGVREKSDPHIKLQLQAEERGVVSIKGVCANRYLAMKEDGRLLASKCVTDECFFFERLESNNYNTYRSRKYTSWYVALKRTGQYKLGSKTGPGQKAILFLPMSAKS

| SMILES | composite z-score [1] | composite Z-score [2] | composite z-score [3] | composite z-score [4] | composite z-score [5] | composite z-score [6] | composite z-score [7] | composite z-score [8] | composite z-score [9] | composite z-score [10] | composite z-score [11] | composite z-score [12] | composite z-score [13] | composite z-score [14] | composite z-score [15] | composite z-score [16] | z-score [17] | composite z-score [18] | composite z-score [19] | z-score [20] |
| --- | --- | --- | --- | --- | --- | --- | --- | --- | --- | --- | --- | --- | --- | --- | --- | --- | --- | --- | --- | --- |
| C=C(CCCC)/C(=C/C[C@H](OC(=O)c1ccncc1)c1ccc(OCCO)cc1)c1cnc2ccccc2c1 | 0.667 | -0.0072 (inactive) | 0.0533 | -0.0891 | 0.755 | 1.74 | 0.111 | 1.31 | 1.11 | 1.13 | 2.06 | 1.23 | 0.525 | 0.892 | 1.28 | 1.02 | 2.39 | 1.27 | 1.36 | -1.83 (inactive) |
| O=C1C[C@@](C(=O)NC2CC2)(c2ccc([N+](=O)[O-])cc2)[C@@H](c2ccc(CO)cc2)N1C1CCCCC1 | 0.535 | 0.002 (inactive) | 0.11 | -0.0995 | 0.512 | 2.7 | 0.0901 | 1.28 | 0.43 | 0.704 | 2.79 | 1.23 | 0.333 | 0.122 | 1.3 | 1.64 | -0.282 | 0.894 | 0.407 | 0.997 (inactive) |
| CCOC(=O)c1cn(C[C@H](Cc2ccccc2)NC(=O)N[C@H](CO)CCc2oc(C(C)=O)c(C(=O)OC)c2C(=O)OC)nn1 | 0.576 | 0.511 (inactive) | 0.269 | -0.123 | 0.443 | 1.57 | 0.131 | 1.3 | 1.17 | 0.883 | 0.0033 | 1.18 | 0.123 | 0.812 | 1.31 | 1.66 | -0.391 | 1.59 | 0.493 | 0.783 (inactive) |
| Cc1ccc(F)cc1S(=O)(=O)N[C@H]1CCN(Cc2ccc(OC(C)C)cc2)C1 | -0.052 | -0.058 (inactive) | -0.0244 | -0.19 | 0.231 | 1.89 | 0.659 | 0.65 | 0.544 | -0.201 | 0.6 | -0.296 | -0.198 | -0.71 | 0.855 | 0.157 | 1.3 | 1.1 | -0.6 | -0.557 (inactive) |
| CCOC(=O)C1=CC[C@@H](c2ccccc2)N(S(=O)(=O)c2ccc(C)cc2)[C@H]1c1ccccc1I | 0.856 | 0.008 (inactive) | 1.02 | -0.0226 | 0.649 | 0.842 | 0.748 | 0.875 | -0.131 | 1.01 | 1.5 | 1.21 | 0.475 | 0.995 | 0.923 | 0.184 | 1.27 | -0.163 | 1.01 | 1.55 (inactive) |
| C=CC[C@@]1(C(=O)OC)N=C(c2ccc(OCCCO)cc2)O[C@@H]1c1ccccc1N=[N+]=[N-] | -1.11 | 0.721 (inactive) | 0.477 | 0.12 | 0.475 | 2.76 | 0.568 | 1.29 | 1.33 | 0.896 | 2.37 | 1.24 | 0.568 | 0.159 | 1.41 | 1.66 | 0.311 | 0.53 | 0.874 | -6.39 (inactive) |
| CC(C)C(O)C1C=CC2C(=O)NC(=O)C2N1Nc1ccccn1 (stereo not given) | 0.701 | 0.316 (inactive) | -0.0044 | -0.0464 | 0.722 | 1.59 | 0.331 | 0.472 | -0.369 | 0.561 | 1.25 | 0.218 | -0.0716 | 0.285 | 0.712 | 0.0205 | 0.44 | 0.129 | 0.169 | -0.362 (inactive) |
| O=C(NC1CC1)[C@@H]1c2ccccc2C(=O)N(Cc2cc(C(F)(F)F)cc(C(F)(F)F)c2)[C@H]1c1ccc(CO)cc1 | -0.148 | -0.563 (inactive) | -0.352 | -0.102 | 0.679 | 1.29 | 0.174 | 0.157 | -0.936 | 0.321 | 0.399 | 0.228 | 0.052 | 0.427 | 0.755 | 0.0292 | -0.197 | -0.291 | 0.416 | -0.423 (inactive) |
| COC(=O)[C@H](Cc1ccccc1)N1CC2=CCCC=C[C@@H]2[C@H]1[C@H](O)Cc1ccccc1 | 0.0618 | 0.495 (inactive) | 0.17 | -0.118 | 0.708 | 0.25 | 0.368 | 0.374 | 0.204 | 0.854 | -0.305 | 0.431 | -0.384 | 0.515 | 0.87 | 0.122 | 0.18 | 0.273 | 0.261 | -0.62 (inactive) |
| CO[C@H]1O[C@H](CO)[C@@H](OC(=O)Nc2ccc3c(c2)OCO3)[C@H](OC(=O)Nc2ccccc2-c2ccccc2)[C@H]1OC(=O)Nc1ccccc1-c1ccccc1 | 0.287 | 0.0432 (inactive) | 0.214 | 0.084 | 0.687 | 2.27 | 0.869 | 1.29 | -0.162 | 1.03 | 1.73 | 1.26 | 1.17 | 0.435 | 0.694 | 0.819 | -0.559 | -0.152 | 0.331 | -1.22 (inactive) |
| O=C1NC(=O)C2C1C=CC(C(O)c1ccc([N+](=O)[O-])cc1)N2Nc1ccccn1 (stereo not given) | -0.494 | -0.267 (inactive) | -0.173 | -0.0843 | 0.265 | 0.555 | 0.0223 | -0.413 | 0.472 | -0.257 | 0.753 | 0.175 | -0.329 | 0.0114 | -0.12 | -0.163 | -0.0893 | -0.262 | -0.0047 | -1.48 (inactive) |
